Results on 37 molecules are retold here after PubChem BioAssay (NCATS).

Inconclusive results are not listed. Entries that show only a call come without a potency. The source made the active and inactive calls. The call rests on the fitted dose curve.

The test is described as follows: Primary qHTS for inhibitors of SARS-S pseudo-typed particle cell entry (AID 1479145). Further: nearly all actives have a fitted effect of over 45% in size. The settings on record: SARS-S pseudotyped particle cell entry, luciferase reporter; series mostly up to 57.1 µM.
`O=C1CCC(N2C(=O)c3ccccc3C2=O)C(=O)N1` (configuration not stated): the Potency result is “inactive”.
With `O=C1NC(c2ccccc2)(c2ccccc2)C(=O)N1COP(=O)(O)O` the entry was “inactive”.
With `CC[C@@H](CO)NCCN[C@@H](CC)CO`, the Potency result is “inactive”.
With `CCC1(c2ccccc2)C(=O)NCNC1=O`, the Potency result is “inactive”.
Turning to `CO/N=C(\C(=O)N[C@@H]1C(=O)N2C(C(=O)O)=C(CSc3nc(=O)c(O)nn3C)CS[C@H]12)c1csc(N)n1`, the Potency result is “inactive”.
As to `CO/N=C1\CN(c2nc3c(cc2F)c(=O)c(C(=O)O)cn3C2CC2)CC1CN` (configuration not stated), the Potency result was “inactive”.
For `CC(C)NCC(O)c1ccc(O)c(O)c1` (configuration not stated), the Potency result was “inactive”.
The entry for `CN(C)CCc1c[nH]c2ccc(CS(=O)(=O)N3CCCC3)cc12` is “inactive”; for `CC(=O)OCC(CCn1cnc2cnc(N)nc21)COC(C)=O` it is “inactive”.
The entry for `CN1C(CCl)Nc2cc(Cl)c(S(N)(=O)=O)cc2S1(=O)=O` (configuration not stated) is “inactive”.
As for `CC#C[C@]1(O)CC[C@H]2[C@@H]3CCC4=CC(=O)CCC4=C3[C@@H](c3ccc(N(C)C)cc3)C[C@@]21C`, the Potency result is “inactive”.
`CC(=O)Nc1nnc(S(N)(=O)=O)s1`: the Potency result was “inactive”.
For the molecule `O=C(O)P(=O)(O)O`, the Potency entry is “inactive”.
On to `CCCc1nc2c(C)cc(-c3nc4ccccc4n3C)cc2n1Cc1ccc(-c2ccccc2C(=O)O)cc1`, for which the Potency result was “inactive”.
`CC(C)(C)NC(=O)[C@@H]1CN(Cc2cccnc2)CCN1C[C@@H](O)C[C@@H](Cc1ccccc1)C(=O)N[C@H]1c2ccccc2C[C@H]1O`: the Potency result was “inactive”.
The entry for `O=C(O)COCCN1CCN(C(c2ccccc2)c2ccc(Cl)cc2)CC1` (configuration not stated) is “inactive”; for `N=c1nc(N2CCCCC2)cc(N)n1O` it is “inactive”; for `Oc1cn2c(n1)Nc1ccc(Cl)c(Cl)c1C2` it is “inactive”.
As to `CN(C)/N=N/c1nc[nH]c1C(N)=O`, the Potency entry was “inactive”.
Take `Clc1ccc(C(c2ccccc2Cl)C(Cl)Cl)cc1` (configuration not stated): the Potency result was “inactive”.
For `O=C1NC(=O)C(c2ccccc2)(c2ccccc2)N1`, the Potency entry is “inactive”.
With `Nc1nnc(-c2cccc(Cl)c2Cl)c(N)n1` the entry was “inactive”; with `CCCCNC(=O)NS(=O)(=O)c1ccc(C)cc1`, “inactive”; with `CCn1cc(C(=O)O)c(=O)c2cc(F)c(N3CCNCC3)cc21`, “inactive”.
As to `Nc1cc(-c2ccncc2)c[nH]c1=O`, the Potency result was “inactive”.
With `Cc1cccc(Nc2ccncc2S(=O)(=O)NC(=O)NC(C)C)c1`, the Potency result is “inactive”.
For `CC(C)c1nc(CN(C)C(=O)N[C@H](C(=O)N[C@@H](Cc2ccccc2)C[C@H](O)[C@H](Cc2ccccc2)NC(=O)OCc2cncs2)C(C)C)cs1`, the Potency result was “inactive”.
The entry for `CCOC(=O)Nc1ccc2c(c1)N(C(=O)CCN1CCOCC1)c1ccccc1S2` is “inactive”; for `CC(C)(C)NC(=O)[C@H]1CC[C@H]2[C@@H]3CC[C@H]4NC(=O)C=C[C@]4(C)[C@H]3CC[C@]12C` it is “inactive”.
With `Cc1ccc(C)c(OCCCC(C)(C)C(=O)O)c1` the entry was “inactive”; with `CC(C)NCC(O)COc1cccc2[nH]ccc12` (configuration not stated), “inactive”; with `CN/C(=C\[N+](=O)[O-])NCCSCc1ccc(CN(C)C)o1`, “inactive”.
On to `C=C(CC)C(=O)c1ccc(OCC(=O)O)c(Cl)c1Cl`, for which the Potency result is “inactive”.
Take `O=c1n(CCCN2CCN(c3cccc(Cl)c3)CC2)nc2ccccn12`: the Potency result was “inactive”.
The entry for `Nc1nc2c(ncn2COCCO)c(=O)[nH]1` is “inactive”; for `NCCCC(O)(P(=O)(O)O)P(=O)(O)O` it is “inactive”; for `COCCCOc1cc(C[C@@H](C[C@H](N)[C@@H](O)C[C@H](C(=O)NCC(C)(C)C(N)=O)C(C)C)C(C)C)ccc1OC` it is “inactive”.
